Rows were chosen to be rich in hits. Some 3.9% of all compounds tested hit in one or more screens of this group.
HepG2 viability: counter-screen for TGF-b inhibitors: cytotoxicity in HepG2 cells; AID 588856; HepG2 CAGA-GFP viability, ATP luminescence, 18 h; Potency, µM (series often up to 46.1 µM), for the others: at the highest dose activity change, negative = cytotoxicity, most hits filed as cytotoxic; 410,000 compounds, 0.76% hits
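HepG2 CAGA-GFP cells (1000/well, DMEM with 1% FBS) received compound, then TGF-beta at 500 pg/mL final, and were incubated 18 hours at 37 degrees C. Viability was read by CellTiter-Glo luminescence. Media-only wells were set as complete cell-killing and DMSO as no toxicity.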
HT1080-NT tox: kills 2HG-producing HT-1080-NT fibrosarcoma cells; HT-1080-NT fibrosarcoma viability, CellTiter-Glo ATP luminescence, 48 h; Potency, µM (top dose mostly 46.1 µM), inactives show top-dose activity, negative = less viability, actives largely listed as cytotoxic; 360,000 compounds, 1.6% hits;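 note: NT is the 2HG producing partner of a matched IDH1 knockdown line; 0% = DMSO-treated cells and -100% = media-only wells without cells; nearly all actives have a fitted effect of over 55% in size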
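Read-out is CellTiter-Glo luminescence after 10 minutes at room temperature, following 48 hours' compound treatment of HT-1080-NT cells (750 cells/well, RPMI, 5% FBS, 37 degrees C).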
TGFb SMAD3 inh: TGF-b pathway inhibition; Potency, µM (top dose mostly 46.1 µM), inactives show at the top dose activity, negative = inhibition, hits mostly inhibitors; 410,000 compounds, 1.2% hits; AID 588855; HepG2 CAGA-GFP TGF-b/SMAD3 reporter, GFP fluorescence, 18 h; TGF-beta stimulated, 500 pg/mL final; note: % is set by controls: 0 for no effect and ±100 for the full control effect; nearly all actives have a fitted effect of over 65% in size
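HEPG2 CAGA-GFP cells (1000/well, DMEM with 1% FBS) were pre-incubated 2 h at 37 degrees C, given compound by pin tool, then stimulated with TGF-beta at 500 pg/mL final for 18 h before per-cell GFP fluorescence imaging.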
ATXN viability: cell viability loss in ATXN counter-screen; S2 cells (HEK-293 line with an ATXN2-luciferase reporter) viability, CellTiter-Fluor protease fluorescence, 24 h; Potency, µM (doses to about 56.7 µM), hits mostly cytotoxic; 400,000 compounds, 0.49% hits; note: nearly all actives have a fitted effect of over 40% in size
ATXN2 expr inh: reduces ATXN2 reporter expression in HEK-293 cells. HEK-293 ATXN2-luciferase reporter, luminescence, 24 h. Potency, µM (doses to about 57 µM), inactives show top-dose activity change, negative = inhibition, hits mostly inhibitors. 360,000 compounds, 0.72% hits. AID 1745845; note: % is set by controls: 0 for no effect and ±100 for the full control effect; nearly all actives have a fitted effect of over 55% in size
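qHTS (up to 57 uM final) was run with 24 h compound exposure of reporter cells at 37 °C. Each well was multiplexed: SteadyGlo luminescence measured ATXN2-luciferase expression after a fluorogenic Gly-Phe-AFC viability readout (25 uM final).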
HT1080 IDH1KD tx: toxicity to HT-1080 IDH1 knockdown cells (counter line) | HT-1080 IDH1 knockdown viability, ATP luminescence, 48 h | Potency, µM (doses to about 46.1 µM), for inactives: at the top dose activity, negative = toxicity, actives largely listed as cytotoxic | 360,000 compounds, 2% hits;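 note: 0% = DMSO wells and -100% = cell-free medium wells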
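In this qHTS, HT-1080 cells depleted of IDH1 are exposed for 48 h at 37 °C to compound titrations. Toxicity is scored from CellTiter-Glo luminescence, with DMSO as full viability and medium alone as none.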
* = called active by the depositor; i = inactive; ? = inconclusive; . = no result given; [ ] = remark or other dose. Calls come from the whole dose curve; as a rule, active = well fitted curve in the direction sought with a large enough effect; inconclusive = small, poorly fitted or top-dose-only effect, or another doubt; inactive = no such curve, though single readings can be large; an effect the other way counts as inactive or inconclusive. Potency is the fitted concentration of half-maximal effect.

SMILES	HepG2 viability	HT1080-NT tox	TGFb SMAD3 inh	ATXN viability	ATXN2 expr inh	HT1080 IDH1KD tx
COc1ccc(-n2sc3ccccc3c2=O)cc1	12.6µM*	?	20µM*	.	?	?
COC(=O)N1C(=O)[C@](c2ccc(Cl)cc2)(C(C)C)N1C(=O)OC	15.8µM*	-24.3%	?	31.6µM*	?	-12.5%
CCOc1cc(C)c(C(C)C)cc1S(=O)(=O)N1CC(C)OC(C)C1 (configuration not stated)	-8.5%	-0.8%	1.6%	i	-7.6%	-10.3%
COc1ccc(Cl)cc1NC(=O)c1cc2nc(-c3ccc(C)cc3)cc(C(F)(F)F)n2n1	9.5%	.	-3.5%	i	7.1%	.
Cc1ccc(C)c(NC(=O)CCc2nc3cccnc3n2Cc2cccs2)c1	-32.2%	.	?	.	.	.
CN1C2CCC1/C(=C\c1ccc(F)cc1)C(=O)/C2=C/c1ccc(F)cc1	-55.5%	-1.8%	-8.0%	i	-21.4%	9.9%
Cc1ccc(-n2c(Cc3cccs3)nnc2SCC(=O)Nc2ccc(F)c(F)c2)cc1	-23.1%	-11.2%[9.24 µM]	-36.2%	i	-10.0%	11.2µM*
Cc1ccc(NC(=O)c2ccc([N+](=O)[O-])o2)cc1S(=O)(=O)N1CCOCC1	-55.0%	?	14.1µM*	i	?	6.51µM*
O=C(O)c1cccc(N/N=C/c2cccs2)c1	3.4%	-6.1%	5.6%	?	10µM*	-6.8%
O=C1/C(=C\c2ccccc2)CN(C(=O)CCN2CCCCC2)C/C1=C/c1ccccc1	-105.7%	?	15.8µM*	?	?	2.91µM*
COc1ccc(C(=O)NCc2nnc(SC)n2-c2ccccc2C)c(OC)c1OC	.	.	.	i	.	.
Cc1ccc(NC(=O)C2CCCN2S(=O)(=O)c2ccc3nc(-c4ccccc4)[nH]c3c2)cc1C (configuration not stated)	-24.6%	.	?	.	.	.
CN(CCO)C(=O)c1cn(C2CCCN(Cc3ccc4ccccc4c3)C2)nn1 (configuration not stated)	.	.	.	i	.	.
N#CC1=C2SCC(O)(c3ccccc3)N2C(=O)CC1c1ccccc1F (configuration not stated)	-34.0%	?	4.2%	?	-7.4%	16.4µM*
C=CC(=O)Nc1sc2c(c1C(N)=O)CCCC2	-52.9%	-15.3%	15.8µM*	?	?	-15.3%
COc1ccc(/C=N/NC(=O)CCn2c3ccccc3c3ccccc32)cc1O	-16.7%	1.41µM*	?	i	-0.7%	?
COc1cc(C(CCN2CCOCC2)c2c(OC)cc(OC)c3c(C)cc(=O)oc23)cc(OC)c1OC (configuration not stated)	-3.3%	1.3%	-15.5%	?	-0.1%	0.7%
CN1CCN(c2ccc(NC(=O)c3ccc(-c4ccc(Cl)cc4)o3)cc2)CC1	15.8µM*	5.8µM*	?	.	?	8.2µM*
COc1cc(/C=N/NC(=O)CCn2cnc(-c3ccccc3)c2-c2ccccc2)ccc1O	2.4%	16.4µM*	-8.5%	i	-24.7%	?
O=C1[C@H](Cc2ccccc2)NCC=CC[C@H](c2ccc(Cl)cc2)N1Cc1ccccc1	-39.3%	-17.5%	17.8µM*	?	?	-22.3%
COC(=O)C1=C(C)N(Cc2ccccc2)C(=NCCc2c[nH]c3ccccc23)N[C@H]1c1cccc(F)c1	-101.2%	?	?	22.4µM*	?	-25.2%
C=C(C)COc1ccc(-c2[nH]ncc2-c2ccccc2OC)c(O)c1	17.8µM*	18.4µM*	?	?	?	18.4µM*
O=C1C(Cl)=C(NCCN2CCCCC2)C(=O)c2ccccc21	-92.4%	14.6µM*	1.58µM*	20µM*	14.1µM*	23.1µM*
CN(C)c1ccc(/C=C/C=C2/SC(=S)N(c3ccccc3)C2=O)cc1	-15.7%	1.5%	-1.5%	15.8µM*	1.7%	-19.6%
CCN(CC)C(=O)Cn1c(=O)n(Cc2ccc(C(=O)NCCc3ccc(OC)c(OC)c3)cc2)c(=O)c2ccccc21	2.4%	.	-7.2%	i	10.7%	.
SMILES	HepG2 viability	HT1080-NT tox	TGFb SMAD3 inh	ATXN viability	ATXN2 expr inh	HT1080 IDH1KD tx
CCCCCCN1C[C@@H](n2cc(COC(=O)c3ccccc3)nn2)[C@H](O)C[C@@H]1c1ccc(Cl)cc1	0.7%	8.8%	16.8%	31.6µM*	?	6.3%
COc1cccc(/C=N/NC(=O)c2ccc(=O)n(C)c2)c1O	4.4%	?	-0.5%	.	15µM*	?
CCc1nc2ccccc2c(C(=O)OCc2nc3ccccc3c(=O)[nH]2)c1C	9.0%	10.3µM*	2.4%	i	-24.9%	18.4µM*
Cc1ccc(C(=O)Nc2ccc3c(c2)OCO3)cc1	-20.9%	?	-22.8%	i	-11.0%	-29.1%
CC(C)(C)c1ccc(C(=O)N2CCC(c3noc(-c4ccc(S(=O)(=O)N5CCCC5)cc4)n3)CC2)cc1	-12.9%	.	-3.0%	.	.	.
CCC1(C2CCN(Cc3cc4ccccc4o3)CC2)NC(=O)N(CC2COc3ccccc3O2)C1=O (configuration not stated)	.	.	.	i	.	.
Oc1cccc(/C=C/c2ccc3cccc(O)c3n2)c1	-31.8%	32.6µM*	?	i	122.2%	?
Cc1ccc(O)c(-c2cc(C(=O)Nc3ccc(S(=O)(=O)N4CC(C)OC(C)C4)cc3)[nH]n2)c1 (configuration not stated)	-32.5%	?	0.0%	i	-18.1%	-28.8%

Bioassay records from PubChem.
